Screening data from PubChem BioAssay.
Most compounds without a hit are left out; they make up all but 6.1% or so of the library.
DRD3 antagonist – blocks the human D3 dopamine receptor | P35462 | 360,000 tested, 2.5% active | max response, negative = inhibition, % | AID 652054 | D3R cells, DiscoveRx beta-arrestin luminescence, antagonist mode; stronger effect = lower value; in the data active = max response below about -50%; inconclusive = no clear call, values can overlap the other calls; also: % is scaled to controls: 0 for no effect and ±100 for the full control effect
Target sequence (P35462 whole entry, looked up): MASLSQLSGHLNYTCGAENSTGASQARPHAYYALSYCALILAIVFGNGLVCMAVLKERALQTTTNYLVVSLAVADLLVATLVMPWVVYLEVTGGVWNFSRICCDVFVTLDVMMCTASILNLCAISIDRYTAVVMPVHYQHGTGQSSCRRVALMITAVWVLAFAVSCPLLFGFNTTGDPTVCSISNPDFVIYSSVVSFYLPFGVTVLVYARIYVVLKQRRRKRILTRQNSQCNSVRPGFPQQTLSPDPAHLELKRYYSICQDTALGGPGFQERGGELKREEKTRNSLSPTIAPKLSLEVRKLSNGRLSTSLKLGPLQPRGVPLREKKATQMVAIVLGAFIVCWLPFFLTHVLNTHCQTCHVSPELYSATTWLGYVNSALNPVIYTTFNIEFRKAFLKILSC
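Cells expressing the human receptor were seeded at 1500 cells/well, incubated overnight at 37 degrees C in 5% CO2, then exposed to library compounds with dopamine controls for 90 minutes at 37 degrees C before luminescent detection.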
DRD3 agonist – D3 dopamine receptor (human) agonism; max activation, %; P35462; AID 652048; 410,000 tested, 0.58% active; D3R DiscoveRx beta-arrestin cells, luminescence, 90 min; in the data active = max activation above about 30%; also: 0% is about no effect
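Cells at 1500/well, incubated overnight, then treated with pinned compounds (dopamine as control) for 90 min at 37 degrees C. DiscoveRx reagent added for 30 - 60 minutes at room temperature; luminescence read.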
D1 agonist – agonists of human D1 dopamine receptor; HEK293 T-REx D1 cells, calcium flux, agonist mode; activation, % at 2 µM; 360,000 tested, 1% active; in the data active = activation above about 30%; also: 0% is about no effect
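Tetracycline-induced HEK293 TREx D1 cells, force-coupled to calcium signalling, were dye-loaded with a no-wash calcium kit. Compound was pin-added after a 10 s baseline. Fluorescence was read kinetically at 1 cycle/s for 180 s, with calcium rises flagged as agonism.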
D1 potentiator – potentiators of human D1 dopamine receptor. HEK293 TREx D1 cells, calcium flux, dopamine EC20 potentiation. potentiation, % at 10 µM. 360,000 tested, 0.036% active. AID 504651; in the data active = potentiation above about 30%; also: 0% is about no effect
D1 antag – human D1 dopamine receptor antagonism; P21728; HEK293 TREx D1 cells, calcium flux, dopamine EC80; stronger effect = lower value; activity change, negative = inhibition, % at 10 µM; 360,000 tested, 3.2% active; AID 504652; in the data active = activity change below about -30%; also: % is scaled to controls: 0 for no effect and ±100 for the full control effect
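HEK293 T-REx cells expressing inducible, force-coupled D1 receptor; no-wash Ca dye, 30–90 min RT. Cmpd → 180 s read at 1 Hz → EC80 DA → 180 s read.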
* hit, by the source's call; ? = inconclusive; · = no result given; ! = not confirmed by another sample.

SMILES	DRD3 antagonist	DRD3 agonist	D1 agonist	D1 potentiator	D1 antag
COc1cc(CNC(=O)c2cc(-c3ccc(OC)cc3C)n[nH]2)cc(OC)c1	23	2	·	·	·
COc1ccc(S(=O)(=O)c2c(Nc3ccccc3F)sc(C(=O)c3cccc(OC)c3)c2N)cc1	·	-18	80*	-1	0
CC(=O)COc1ccc(-c2csnn2)cc1	-24	-1	3	-1	10
O=C(c1cccc(C(=O)N(c2ccccn2)C2CCCCC2)c1)N(c1ccccn1)C1CCCCC1	-54*	-10	3	-1	8
Oc1ccccc1-c1cc(C(F)(F)C(F)F)[nH]n1	-20	-9	10	-3	-12
CC(C)Oc1ccccc1OCCCCn1cnc2ccccc2c1=O	15	1	1	10	-8
Cc1ccc(S(=O)(=O)Nc2cc(=O)[nH]c(SCc3ccccc3Cl)n2)cc1	-16	-1	12	-8	-32*
CC(C)c1ccc(/C=C2\NC(=S)N(Cc3cccnc3)C2=O)cc1	67	21	0	-4	-37*
COc1ccc(Nc2nc(NCc3ccco3)nc(N/N=C/c3ccccc3F)n2)cc1	-54*	-7	2	-6	-42*
COc1cccc(Oc2cc(NN3CCCCC3)c([N+](=O)[O-])cc2[N+](=O)[O-])c1OC	-65*	-15	-1	6	-7
CCOc1cc2sc(N3CCC(C(=O)Nc4ccccc4C(=O)OC)CC3)nc2cc1Br	·	16	2	-2	11
CCC1(c2ccccc2)NC(=O)N(CC(=O)Nc2cc(Cl)ccc2N2CCN(C)CC2)C1=O (stereo not given)	?	-6	8	-14	-38*
CCOc1cc(Br)c(Br)c(C=Nc2ccc(NC(C)=O)cc2)c1O	-100*	3	2	5	13
Cc1ccccc1N1C(=O)c2cccc3c(N(C)CCO)ccc(c23)C1=O	-7	2	86*	-8	-7
CC(=O)Nc1ccc(S(=O)(=O)N2CCN(c3cc(C(F)(F)F)ccn3)CC2)cc1	-10	-1	5	4	-13
COc1ccccc1NC(=O)C1CCCN(c2cnccn2)C1 (stereo not given)	8	-1	0	0	1
CCOc1ccc2ccccc2c1/C=N/n1cncn1	3	1	13	4	-47*
CNCC(O)c1ccc(OC(=O)C(C)(C)C)c(OC(=O)C(C)(C)C)c1 (stereo not given)	-4	40*!	3	-5	25
CN(Cc1ccco1)c1ncnc2ccc(-c3ccoc3)cc12	·	·	-2	3	5
Nc1nc(N2CCN(C/C=C/c3ccccc3)CC2)nc2ccccc12	-64*	-15	40*	-19	-50*
CCOC(=O)c1c(NC(=O)COc2ccccc2F)sc2c1CCCC2	·	10	2	1	-6
COc1ccc(NC(=O)CSc2nc(N)c(C#N)cc2C#N)cc1	-27	-29	0	-1	0
COc1ccccc1NC(=O)CSc1nnnn1Cc1ccccc1	11	-5	1	-7	-16
COc1ccccc1C(CNC(=O)COc1cc(C)ccc1Cl)N1CCCC1 (stereo not given)	2	-14	2	-5	30
O=C(O)CCCCCN1C(=O)/C(=C\c2ccc(-c3ccc(Cl)cc3)o2)SC1=S	-10	4	7	-6	2
Cc1ccc(S(=O)(=O)CCN2C=CC(C(F)(F)F)=NCC2)cc1	7	4	4	3	6
CCc1ccc(N2CCn3c2nc2c3c(=O)n(Cc3c(F)cccc3Cl)c(=O)n2C)cc1	·	1	6	-2	-21
CCOc1ccc(C(=O)CCC(=O)NNC(=O)CCN2CCN(c3ccccc3)CC2)cc1	-63*	-4	·	·	·
COc1ccc(N2C(=O)C(CC(=O)Nc3ccc(F)cc3)N(CCC3=CCCCC3)C2=O)cc1 (stereo not given)	·	2	3	-3	-17
Cc1ccccc1/C=C(\C#N)c1nc(-c2ccc(Cl)cc2)cs1	·	-3	1	0	12
